For the test, the system named is MILI (PIWIL2) piRISC loaded with L1MC piRNA (26 nt). Description: pre-steady-state target cleavage rate (min^-1); guide: L1MC piRNA 5'p-UAACUAAAUACUAUGCAAGCUGUAGG; MIWI and MILI are mouse PIWI proteins and EfPiwi is from a freshwater sponge; tags in brackets are library labels; higher = faster piRNA-guided slicing of the target. In short, it runs like this: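 The pre-steady-state cleavage rate was calculated from a burst-and-steady-state fit. Data came from Cleave-'n-Seq, in which […] transcribed, DNA-blocked target RNA library was mixed with 1 nM active affinity-purified piRISC carrying one synthetic guide, with or without 500 nM GTSF1 partner protein, in HEPES–potassium acetate buffer at 33 °C for 0–8 or 0–960 min. Uncleaved targets were sequenced and normalised to depth and to weakly complementary targets, three trials were pooled, and k3 was capped at 0.0001 min^-1.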

Setting [1] is: auxiliary factor: 500 nM mouse GTSF1.
[2] abbreviates: auxiliary factor: none (no GTSF1).

± gives the standard deviation.
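Note: 1 nM active piRISC with 0.1 nM target library at 33 °C single turnover.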

On to UCCUCCUUCAGCUUGCAUAGUAUUUACUUA, for which the “pre-steady-state target cleavage rate” value under setting [1] amounted to 0.132 ± 0.023.

Regarding UCCUGGAUGAGCAUGCAUAGAAUUUAGUUA, under setting [1], the “pre-steady-state target cleavage rate” value turned out to be 0.0184 ± 0.008.

Consider UCCUGCUACAGCUUGCAUAGUAAAAAGUAA, for which the “pre-steady-state target cleavage rate” value under setting [1] was 0.0283 ± 0.0099.

Take UCCUGGUACAGCUUGCUAUAGUAUUUAGUUA: the “pre-steady-state target cleavage rate” value under setting [1] is 0.0224 ± 0.009.

UCCUGGAUGAGCUUCGAUAGUAUUUAGUAA: the “pre-steady-state target cleavage rate” value under setting [1] is 0.0558 ± 0.012.

As to UCCUGGAUGAGCAUCCAUAGUAUUUAGUUA, the “pre-steady-state target cleavage rate” value under setting [1] amounted to 0.231 ± 0.059.

For the sequence UCCUGGAUGUCGAACCAUACUAUUAAGUUA, the “pre-steady-state target cleavage rate” value under setting [2] is below 0.0001.

In the case of UCCUGCUACAGGUUGCAUAGUAUUUUCAAA, under setting [1], the “pre-steady-state target cleavage rate” value came to 0.0101 ± 0.0054.

Turning to UCCUGGAUGAGCUUGGAUUGUAUUUAGUUA, under setting [1], the “pre-steady-state target cleavage rate” value is 0.0185 ± 0.0063.

With UCCUCCUACACGAUGCAUAGUAUUUACAAA, the “pre-steady-state target cleavage rate” value under setting [1] came out at 0.122 ± 0.021.

Regarding UCCUGGAUGUCGAACGUAUGAAUUUUGUUA, under setting [2], the “pre-steady-state target cleavage rate” value is below 0.0001.

Turning to UCCUGGUACAGCUUGCAUAGUAUAAAGAAA, the “pre-steady-state target cleavage rate” value under setting [1] worked out at 0.0207 ± 0.0082.

Consider UCCUCCUACAGCUUGCAUAGCUAUUUAGUUA, for which the “pre-steady-state target cleavage rate” value under setting [1] amounted to 0.0126 ± 0.0058.

In the case of UCCUGCUAGAGCUUCCAUAGUAUUUAGUUA, the “pre-steady-state target cleavage rate” value under setting [1] is 0.246 ± 0.047.

With UCCUGCUACAGGAUGCAUAGUAUUUACAAA, the “pre-steady-state target cleavage rate” value under setting [1] worked out at 0.0053 ± 0.0037.

As for UCCUCCUACAGCUUGCAUACAUUUUAGUUA, under setting [1], the “pre-steady-state target cleavage rate” value was 0.00509 ± 0.0039.

For the sequence UCCUGGAUGUCGUUGCAUAGUUUUUAGUAA, the “pre-steady-state target cleavage rate” value under setting [1] was found to be 0.00481 ± 0.004.

With UCCUGGAUGUCCUUGCAUAGUUUUUAGUAA, under setting [1], the “pre-steady-state target cleavage rate” value was determined as 0.013 ± 0.0043.

Regarding UCCUGGAUGUCGAACGAUAGUAUUUUAGUUA, under setting [1], the “pre-steady-state target cleavage rate” value is below 0.0001.

UCCUGGAUGUCGAACGUAAGUAUUAUAGUUA: the “pre-steady-state target cleavage rate” value under setting [2] is below 0.0001.

As to UCCUGGAACAGCUUGCAUAGAAUUUAGAAA, the “pre-steady-state target cleavage rate” value under setting [1] was 0.0206 ± 0.0083.

Take UCCUGGAUGUCCUUGCAUAGAUAUUAGUUA: the “pre-steady-state target cleavage rate” value under setting [1] is 0.00447 ± 0.0038.

For the sequence UCCUGGUACAGCUUGCAUAGAAUUUUGUUA, the “pre-steady-state target cleavage rate” value under setting [1] came to 0.0466 ± 0.016.

For UCCUGCAACAGCUUGCAUAGUAUUUUCAAA, the “pre-steady-state target cleavage rate” value under setting [1] is 0.104 ± 0.027.

UCCUCCUACAGCUUGCAUAGAAUUUACUUA: the “pre-steady-state target cleavage rate” value under setting [1] worked out at 0.0813 ± 0.022.

With UCCUGCUACAGCUACGAUAGUAUUUAGAAA, under setting [1], the “pre-steady-state target cleavage rate” value was 0.0517 ± 0.019.

Turning to UCCUGGAUGUCCUUGCAUACUAUUUUGUUA, the “pre-steady-state target cleavage rate” value under setting [1] was 0.00525 ± 0.0044.

Regarding UCCUGGAUGUCCUAGCAUAGUAUUUAGUAA, under setting [1], the “pre-steady-state target cleavage rate” value was 0.143 ± 0.031.

In the case of UCCUGCUACACCUUGCAUAGAAUUUAGUUA, the “pre-steady-state target cleavage rate” value under setting [1] was determined as 0.0952 ± 0.037.

Consider UCCUGGAUGUGCUUCCAAAGUAUUUAGUUA, for which the “pre-steady-state target cleavage rate” value under setting [1] worked out at 0.0214 ± 0.0068.

In the case of UCCUGCUUGUGCUUGCAUAGUAUUUACAAA, the “pre-steady-state target cleavage rate” value under setting [1] was found to be 0.0112 ± 0.0055.

Take UCCUGGAUGAGCUUGGUAAGUAUUUAGUAA: under setting [1], the “pre-steady-state target cleavage rate” value amounted to 0.00762 ± 0.0042.

On to UCCUGGAUGAGCUUGCAUAGUUUUUACUUA, for which the “pre-steady-state target cleavage rate” value under setting [1] was 0.00548 ± 0.0051.

For “UCCUGGAUGUCGAAGCAUAGUUAAAUCAAA [g10:g16:cont:t1A]”, the “pre-steady-state target cleavage rate” value under setting [2] was below 0.0001.

On to UCCUGGUACAGCUAGCAUAGAAUUUAGUUA, for which, under setting [1], the “pre-steady-state target cleavage rate” value was 0.313 ± 0.084.

Take UCCUGGAUGUCGAACGAUGGUAUUUAGUUA: the “pre-steady-state target cleavage rate” value under setting [1] is below 0.0001.

In the case of UCCUGGAACAGCAUGCAUAGUAUUUUCAAA, the “pre-steady-state target cleavage rate” value under setting [1] was found to be 0.066 ± 0.018.

For UCCUCCUACAGCUUGCAAUCUAUUUACAAA, the “pre-steady-state target cleavage rate” value under setting [1] was found to be 0.0157 ± 0.0069.

For the sequence UCCUGGAUGUCGUACCAUAGUAUUUAGUUA, the “pre-steady-state target cleavage rate” value under setting [1] stood at 0.0168 ± 0.0047.

Take UCCUGGAUGUCCUAGCAUAGUAUUUACUUA: the “pre-steady-state target cleavage rate” value under setting [1] was determined as 0.0287 ± 0.0091.

Regarding UCCUGGUUGAGCUUGCAUAGUAUUUACAAA, under setting [1], the “pre-steady-state target cleavage rate” value came out at 0.0198 ± 0.0068.

As for UCCUGGAUCAGCUUGCAUAGUAUAAUGAAA, the “pre-steady-state target cleavage rate” value under setting [1] was found to be 0.0691 ± 0.022.

On to UCCUGGAACAGCUUGCAUAGUAUUAACAAA, for which, under setting [1], the “pre-steady-state target cleavage rate” value was 0.104 ± 0.029.

Regarding UCCUGGAUGUCGAUCCAUUGUAUUUAGUUA, the “pre-steady-state target cleavage rate” value under setting [2] was below 0.0001.

Take UCCUGGAUGUCGAUGAAUAGUAUUUAGUUA: the “pre-steady-state target cleavage rate” value under setting [1] came out at 0.00887 ± 0.0033.

For UCCUGGAUGACCUUGCAUAGUAUUUACUUA, the “pre-steady-state target cleavage rate” value under setting [1] was 0.0753 ± 0.027.

Take UCCUGGUACAGCAAGCAUAGUAUUUUCAAA: the “pre-steady-state target cleavage rate” value under setting [1] was 0.0777 ± 0.022.

With UCCUCCUACAGCUUGCAUGAGUAUUUAGUUA, under setting [1], the “pre-steady-state target cleavage rate” value worked out at 0.011 ± 0.0056.

For UCCUGGAUGUGCUUGGAUAGAAUUUAGUUA, the “pre-steady-state target cleavage rate” value under setting [1] is 0.00729 ± 0.0047.

Turning to UCCUGGAACAGCUUGCAUAGUAUUAUCUAA, the “pre-steady-state target cleavage rate” value under setting [1] was 0.0368 ± 0.012.

For UCCUGCUACAGCUUGCAUUCUAUUUUCAAA, the “pre-steady-state target cleavage rate” value under setting [1] turned out to be 0.0184 ± 0.0078.

Turning to UCCUGGAUGUCCUUGCAUAGUAUUUCAGUUA, under setting [1], the “pre-steady-state target cleavage rate” value was determined as 0.0665 ± 0.022.

On to UCCUGGAUGUCGUUGCAAAGUUUUUAGUUA, for which the “pre-steady-state target cleavage rate” value under setting [2] is 0.00384 ± 0.0022.

UCCUGGAUGUCCUUGCAUAGUUAUUAGUUA: under setting [1], the “pre-steady-state target cleavage rate” value was determined as 0.00901 ± 0.004.

For UCCUCCUACAGCUUGCAAUGUAUUUAGUAA, the “pre-steady-state target cleavage rate” value under setting [1] is 0.0921 ± 0.012.

As to UCCUGGAUGAGCUUGCAUAGUAUAUUGUUA, under setting [1], the “pre-steady-state target cleavage rate” value was found to be 0.0743 ± 0.017.

For the sequence UCCUGGAUCAGCUUGCUUAGAAUUUAGUUA, under setting [1], the “pre-steady-state target cleavage rate” value was 0.0318 ± 0.0073.

Consider UCCUGCUACAGCUUGCAUAGUAUUAUCAAA, for which the “pre-steady-state target cleavage rate” value under setting [1] was 0.0862 ± 0.026.

Values taken from the supplement of paper PMC10338343.
